The values that follow come from PubChem BioAssay (EPA / NIEHS).

Results filed as inconclusive are left out. Calls of active or inactive are those of the source. The calls were made as follows, unless noted: active = hit-call score of the fitted dose curve at least 0.9, where 1 is the maximum; inactive = score below 0.9.

The target in assay [1] is Retinoic acid receptor RXR-alpha (Homo sapiens) (UniProt P19793). Put plainly: ATG_RXRa_TRANS: Attagene TRANS-FACTORIAL HepG2 Assay for human Retinoid X Receptor alpha (RXRa) (AID 2283012; active = hit-call score of the fitted dose curve at least 0.9, where 1 is the maximum). In short, it runs like this: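 Read-out: fluorescent reporter-transcript fragments quantified by capillary electrophoresis after RT-PCR. Transiently transfected HepG2 cells carrying GAL4-UAS reporters and NR-GAL4 chimeras were exposed to chemical for 24 h; activity scored as increase over DMSO.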
Retinoic acid receptor RXR-alpha (Homo sapiens), sequence (P19793 whole entry, looked up, the tested form may be a part): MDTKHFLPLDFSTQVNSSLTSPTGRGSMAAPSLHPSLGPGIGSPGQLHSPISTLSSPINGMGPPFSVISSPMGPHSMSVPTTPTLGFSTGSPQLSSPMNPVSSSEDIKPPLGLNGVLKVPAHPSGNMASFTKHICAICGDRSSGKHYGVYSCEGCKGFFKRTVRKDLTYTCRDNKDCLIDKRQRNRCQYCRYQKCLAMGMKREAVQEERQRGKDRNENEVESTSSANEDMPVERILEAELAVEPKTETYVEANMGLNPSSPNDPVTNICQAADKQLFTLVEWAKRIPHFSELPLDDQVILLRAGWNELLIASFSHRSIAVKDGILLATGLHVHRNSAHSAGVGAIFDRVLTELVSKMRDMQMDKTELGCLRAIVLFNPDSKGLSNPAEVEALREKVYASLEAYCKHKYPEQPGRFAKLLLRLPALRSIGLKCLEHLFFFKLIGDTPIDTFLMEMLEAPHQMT

In assay [2] the target is human Retinoid X Receptor beta (RXRb), RXRB (gene 6257) (UniProt P28702). Nature of the assay: ATG_RXRb_TRANS: Attagene TRANS-FACTORIAL HepG2 Assay for human Retinoid X Receptor beta (RXRb) (AID 2283013; active = hit-call score of the fitted dose curve at least 0.9, where 1 is the maximum). In short, it runs like this: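 Read-out: reporter mRNA induction via RT-PCR plus capillary electrophoresis fluorescence, analysed as signal increase relative to DMSO. Cells were human HepG2, transiently transfected with GAL4-UAS reporter constructs and chimeric receptor-Gal4 fusions, dosed for 24 h.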
human Retinoid X Receptor beta (RXRb), RXRB (gene 6257), sequence (P28702 whole entry, looked up, the tested form may be a part): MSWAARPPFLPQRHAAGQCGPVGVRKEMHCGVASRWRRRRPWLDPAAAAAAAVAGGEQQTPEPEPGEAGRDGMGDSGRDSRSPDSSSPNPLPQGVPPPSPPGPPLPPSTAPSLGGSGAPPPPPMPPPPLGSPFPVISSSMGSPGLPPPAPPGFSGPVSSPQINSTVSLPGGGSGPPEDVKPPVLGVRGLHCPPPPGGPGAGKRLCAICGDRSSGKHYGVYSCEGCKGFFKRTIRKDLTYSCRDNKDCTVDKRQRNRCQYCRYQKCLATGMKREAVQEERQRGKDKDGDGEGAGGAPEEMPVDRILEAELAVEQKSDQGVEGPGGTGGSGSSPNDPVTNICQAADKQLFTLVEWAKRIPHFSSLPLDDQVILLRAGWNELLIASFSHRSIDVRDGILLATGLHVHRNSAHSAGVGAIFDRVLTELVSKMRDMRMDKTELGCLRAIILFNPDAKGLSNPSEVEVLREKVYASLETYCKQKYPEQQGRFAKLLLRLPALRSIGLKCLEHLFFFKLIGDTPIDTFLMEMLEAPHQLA

Read-out in assay [3]: E-selectin (Homo sapiens) (UniProt P16581)
Nature of the assay: BSK_3C_Eselectin: BioMAP Diversity Plus: 3C Assay for Eselectin Biomarker Activity (AID 2283015).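 As to outcome: cell surface E-selectin protein quantified by ELISA 24 h after dosing.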 As to conditions: primary human endothelial cells (HUVEC); actives raise or lower the signal. In short, it runs like this:
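Endpoint derived by bidirectional fitting against DMSO vehicle; signal is ELISA-detected E-selectin from primary HUVEC at 24 h post-dosing, with parallel SRB staining (0.1% SRB, 560 nm) flagging cytotoxicity.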

Read-out in assay [4]: Interleukin-1 alpha (IL1a), IL1A (gene 3552)
Put plainly: BSK_BE3C_IL1a: BioMAP Diversity Plus: BE3C Assay for Interleukin-1 alpha (IL1a) Biomarker Activity (AID 2283016). The note with it: primary human bronchial epithelial cells; actives raise or lower the signal. In short, it runs like this:
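ELISA read-out of IL-1a from human lung bronchial epithelial primary cells, 24 h post-dose. Gain or loss of signal fitted relative to DMSO negative control.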

Read-out in assay [5]: Monocyte Chemoattractant Protein-1 (MCP1), CCL2 (gene 6347)
Nature of the assay: BSK_3C_MCP1: BioMAP Diversity Plus: 3C Assay for Monocyte Chemoattractant Protein-1 (MCP1) Biomarker Activity (AID 2283017). As to conditions: primary human endothelial cells (HUVEC); actives raise or lower the signal. In short, it runs like this:
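Using human vascular primary endothelium, researchers measured MCP-1 by ELISA 24 h after treatment, with DMSO serving as negative control for bidirectional fitting.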

Read-out in assay [6]: Monocyte Chemoattractant Protein-1 (MCP1), CCL2 (gene 6347)
Put plainly: BSK_4H_MCP1: BioMAP Diversity Plus: 4H Assay for Monocyte Chemoattractant Protein-1 (MCP1) Biomarker Activity (AID 2283018). As to conditions: primary human endothelial cells (HUVEC); actives raise or lower the signal. In short, it runs like this: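 HUVEC primary cells, 24 h post-dose, MCP-1 by ELISA. Gain or loss of signal fitted bidirectionally vs DMSO baseline. Cytotoxicity: SRB stain (0.1% after 10% TCA fixation), read 560 nm, parallel cultures.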

Read-out in assay [7]: Human Leukocyte Antigen - DR isotype (HLADR), HLA-DRA (gene 3122)
Put plainly: BSK_3C_HLADR: BioMAP Diversity Plus: 3C Assay for Human Leukocyte Antigen - DR isotype (HLADR) Biomarker Activity (AID 2283019).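 As to outcome: ELISA of cell-surface HLA-DR on HUVEC 24 h after dosing.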 As to conditions: primary human endothelial cells (HUVEC); actives raise or lower the signal. In short, it runs like this:
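Compound added to primary HUVEC cultures, 24 h incubation, then HLA-DR determined by ELISA; endpoint derived by bidirectional fitting relative to DMSO negative control.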

Read-out in assay [8]: Monokine induced gamma interferon (MIG), CXCL9 (gene 4283)
Put plainly: BSK_3C_MIG: BioMAP Diversity Plus: 3C Assay for Monokine induced gamma interferon (MIG) Biomarker Activity (AID 2283021). As to conditions: primary human endothelial cells (HUVEC); actives raise or lower the signal. In short, it runs like this:
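HUVEC, 3C system; 24 h chemical exposure; MIG by ELISA; bidirectional fit vs DMSO baseline.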

Assay [9] concerns the target human Vitamin D Receptor (VDR), VDR (gene 7421) (UniProt P11473). Nature of the assay: ATG_VDR_TRANS: Attagene TRANS-FACTORIAL HepG2 Assay for human Vitamin D Receptor (VDR) (AID 2283022; active = hit-call score of the fitted dose curve at least 0.9, where 1 is the maximum). In short, it runs like this:
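Multiplexed TRANS reporter in HepG2; 24 h treatment; reporter mRNA by RT-PCR plus capillary electrophoresis; upregulation scored relative to DMSO.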

Assay [10] in a line: BSK_3C_SRB: Viability Assessment in the BioMAP Diversity Plus: 3C Assay (AID 2283023).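 Also: fitted both ways against DMSO so a hit may be signal rise or drop.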 As to conditions: primary human endothelial cells (HUVEC). In short, it runs like this:
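Overt cytotoxicity is gauged in parallel confluent HUVEC cultures by SRB total-protein staining at the time of biomarker measurement, 24 h after dosing. Gain or loss of signal is fitted versus DMSO.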

Read-out in assay [11]: Matrix Metallopeptidase 1 (MMP1), MMP1 (gene 4312)
Nature of the assay: BSK_BE3C_MMP1: BioMAP Diversity Plus: BE3C Assay for Matrix Metallopeptidase 1 (MMP1) Biomarker Activity (AID 2283024). As to conditions: primary human bronchial epithelial cells; actives raise or lower the signal. In short, it runs like this: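 ELISA read-out of MMP1 in human lung bronchial epithelial primary cultures, 24 h post-dose; bidirectional curve fit vs DMSO baseline, gain or loss of signal scored.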

Assay [12] is described as follows: BSK_3C_Vis: BioMAP Diversity Plus: 3C Assay for Morphology Visualization (AID 2283025).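 Also: fitted both ways so gain or loss versus DMSO counts.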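 As to AC50: light microscopy image of cell morphology used as background control; cells imaged 24 h after dosing.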 The note with it: primary human endothelial cells (HUVEC). In short, it runs like this:
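HUVEC, 3C system; light microscopy of morphology at 24 h post-dose. Bidirectional fit vs DMSO baseline. Secondary readout, background-control function.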

Read-out in assay [13]: Pselectin, SELP (gene 6403)
Nature of the assay: BSK_4H_Pselectin: BioMAP Diversity Plus: 4H Assay for Pselectin Biomarker Activity (AID 2283026). As to conditions: primary human endothelial cells (HUVEC); actives raise or lower the signal. In short, it runs like this: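 HUVEC, 24 h chemical exposure; P-selectin read by ELISA. Bidirectional curve fit vs DMSO baseline; gain or loss of signal scored.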

The nature of assay [14]: BSK_4H_SRB: Viability Assessment in the BioMAP Diversity Plus: 4H Assay (AID 2283027).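 Also: cells exposed to compound for 24 h before staining.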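 As to AC50: curves fitted both ways versus DMSO so AC50 may be loss or gain.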 As to conditions: primary human endothelial cells (HUVEC). In short, it runs like this: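 Cytotoxicity readout: sulforhodamine B (0.1%) staining of total protein after 10% TCA fixation, measured at 560 nm in human umbilical vein endothelium at 24 h. DMSO set the baseline; fitting was bidirectional.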

Assay [15] is described as follows: BSK_BE3C_SRB: Viability Assessment in the BioMAP Diversity Plus: BE3C Assay (AID 2283028).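 Also: measured 24 h after chemical dosing.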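 As to AC50: fitted both ways so AC50 may mark signal gain or loss versus DMSO.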 The note with it: primary human bronchial epithelial cells. In short, it runs like this: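 SRB total-protein staining (0.1%, after TCA fixation) of chemically dosed human bronchial epithelial primary cells at 24 h; DMSO serves as the negative control for bidirectional curve fitting.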

Read-out in assay [16]: Thrombomodulin, THBD (gene 7056)
Put plainly: BSK_3C_Thrombomodulin: BioMAP Diversity Plus: 3C Assay for Thrombomodulin Biomarker Activity (AID 2283029). As to conditions: primary human endothelial cells (HUVEC); actives raise or lower the signal. In short, it runs like this:
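HUVEC, 3C conditions; compound 24 h; thrombomodulin by ELISA; bidirectional curve fit vs DMSO baseline; parallel SRB total-protein staining for cytotoxicity.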

Read-out in assay [17]: Urokinase-type plasminogen activator receptor (uPAR), PLAUR (gene 5329)
Nature of the assay: BSK_4H_uPAR: BioMAP Diversity Plus: 4H Assay for Urokinase-type plasminogen activator receptor (uPAR) Biomarker Activity (AID 2283030). The note with it: primary human endothelial cells (HUVEC); actives raise or lower the signal. In short, it runs like this:
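Endpoint derived via bidirectional curve fitting against DMSO baseline; readout was ELISA detection of uPAR on umbilical vein endothelial cells at 24 h post-treatment, with SRB-stained parallel cultures assessing cytotoxicity.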

Read-out in assay [18]: Vascular endothelial growth factor receptor 2 (Homo sapiens) (UniProt P35968)
Put plainly: BSK_4H_VEGFRII: BioMAP Diversity Plus: 4H Assay for Vascular endothelial growth factor receptor 2 (VEGFR2) Biomarker Activity (AID 2283031). As to conditions: primary human endothelial cells (HUVEC); actives raise or lower the signal. In short, it runs like this: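 In this multiplexed HUVEC system, biomarker ELISA was performed after 24 h chemical exposure. Parallel SRB staining (TCA fixation, 560 nm) tracked cytotoxicity; DMSO served as baseline.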

Assay [19] has as its target human Thyroid Receptor alpha (THRa1), THRA (gene 7067) (UniProt P10827). Nature of the assay: ATG_THRa1_TRANS: Attagene TRANS-FACTORIAL HepG2 Assay for human Thyroid Receptor alpha (THRa1) (AID 2283014; active = hit-call score of the fitted dose curve at least 0.9, where 1 is the maximum). In short, it runs like this:
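Measured here is mRNA from a GAL4-UAS reporter in transfected HepG2 cells carrying a Gal4-fused receptor, 24 h post-dose. DMSO served as negative control and baseline.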

Read-out in assay [20]: Interleukin-8 (IL8), CXCL8 (gene 3576)
Nature of the assay: BSK_3C_IL8: BioMAP Diversity Plus: 3C Assay for Interleukin-8 (IL8) Biomarker Activity (AID 2283020). As to conditions: primary human endothelial cells (HUVEC); actives raise or lower the signal. In short, it runs like this: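 HUVEC, 3C stimulation; 24 h compound exposure; IL-8 read by ELISA; gain or loss of signal fitted relative to DMSO control.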

human Vitamin D Receptor (VDR), VDR (gene 7421), sequence (P11473 whole entry, looked up): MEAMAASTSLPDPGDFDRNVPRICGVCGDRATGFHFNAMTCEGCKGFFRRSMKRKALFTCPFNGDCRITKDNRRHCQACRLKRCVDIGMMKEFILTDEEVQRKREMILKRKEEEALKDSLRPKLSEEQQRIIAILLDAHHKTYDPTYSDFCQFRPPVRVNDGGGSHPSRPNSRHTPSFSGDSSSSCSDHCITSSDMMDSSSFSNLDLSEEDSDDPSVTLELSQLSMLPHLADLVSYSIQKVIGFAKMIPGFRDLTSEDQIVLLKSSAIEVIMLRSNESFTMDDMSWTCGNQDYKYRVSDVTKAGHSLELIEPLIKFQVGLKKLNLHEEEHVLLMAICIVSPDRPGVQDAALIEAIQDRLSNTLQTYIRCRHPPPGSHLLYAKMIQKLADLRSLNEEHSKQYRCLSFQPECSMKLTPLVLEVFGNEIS
E-selectin (Homo sapiens), sequence (P16581 whole entry, looked up): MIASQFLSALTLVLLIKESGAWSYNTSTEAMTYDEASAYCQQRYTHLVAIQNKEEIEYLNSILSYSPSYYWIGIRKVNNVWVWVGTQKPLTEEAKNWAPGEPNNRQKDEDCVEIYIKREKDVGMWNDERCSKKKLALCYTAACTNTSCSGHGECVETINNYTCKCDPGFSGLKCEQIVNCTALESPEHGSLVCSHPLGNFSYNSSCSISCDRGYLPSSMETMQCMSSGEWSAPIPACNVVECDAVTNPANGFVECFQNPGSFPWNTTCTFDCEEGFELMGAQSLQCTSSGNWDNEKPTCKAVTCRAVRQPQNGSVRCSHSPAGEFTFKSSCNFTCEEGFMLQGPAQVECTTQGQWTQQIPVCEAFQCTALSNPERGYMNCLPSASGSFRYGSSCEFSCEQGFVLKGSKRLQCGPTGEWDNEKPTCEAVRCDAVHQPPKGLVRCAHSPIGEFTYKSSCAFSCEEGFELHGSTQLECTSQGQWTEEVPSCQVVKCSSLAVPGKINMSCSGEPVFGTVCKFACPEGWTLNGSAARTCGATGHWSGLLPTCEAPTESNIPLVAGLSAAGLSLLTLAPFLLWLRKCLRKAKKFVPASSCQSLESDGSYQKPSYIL
human Thyroid Receptor alpha (THRa1), THRA (gene 7067), sequence (P10827 whole entry, looked up, the tested form may be a part): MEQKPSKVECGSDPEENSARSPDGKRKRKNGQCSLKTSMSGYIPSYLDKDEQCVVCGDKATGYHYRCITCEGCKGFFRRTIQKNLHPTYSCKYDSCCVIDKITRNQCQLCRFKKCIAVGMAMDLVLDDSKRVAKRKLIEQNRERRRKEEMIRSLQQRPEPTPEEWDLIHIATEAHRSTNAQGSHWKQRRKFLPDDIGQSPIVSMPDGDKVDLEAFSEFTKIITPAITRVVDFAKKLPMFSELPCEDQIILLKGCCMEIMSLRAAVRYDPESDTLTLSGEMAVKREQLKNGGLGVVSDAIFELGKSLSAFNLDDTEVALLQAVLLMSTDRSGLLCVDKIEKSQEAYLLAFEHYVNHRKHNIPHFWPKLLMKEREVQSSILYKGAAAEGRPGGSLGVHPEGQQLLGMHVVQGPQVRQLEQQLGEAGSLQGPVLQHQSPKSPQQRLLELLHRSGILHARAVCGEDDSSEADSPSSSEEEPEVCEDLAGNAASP

With `COc1nc(C)nc(NC(=O)NS(=O)(=O)c2ccccc2OCCCl)n1`, the compound was called inactive in assay [1], in assay [2], in assay [3], in [4], in [5] and in assay [6]. Moreover, the result in assay [7], in assay [8], in assay [9], in [10], in [11] and in [12] was inactive. Also, the result in assay [13], in assay [14], in assay [15], in assay [16], in assay [17] and in assay [18] was inactive.
As for `CCCCOC(=O)[C@@H](C)Oc1ccc(Oc2ccc(C(F)(F)F)cn2)cc1`, the call in assay [1], in assay [2], in assay [19], in [3], in assay [4] and in assay [5] was inactive. For the same compound, the result in [6], in assay [7], in [8], in assay [10], in assay [11] and in assay [13] was inactive. Besides, the result in assay [14], in assay [15], in assay [16], in assay [17] and in [18] was inactive. Also, the AC50 in assay [12] is 39 µM (active).
Consider `Cc1nn(C)c(Oc2ccccc2)c1C=NOCc1ccc(C(=O)OC(C)(C)C)cc1`, for which the compound was classed as inactive in assay [1], in assay [2], in [4], in assay [8], in assay [9] and in assay [18]. The AC50 in [19] was 109 nM (active); in assay [3], 20 µM (active); in assay [5], 14.4 µM (active); in [6], 6.16 µM (active); in assay [7], 3.97 µM (active); in [20] it was 9.81 µM (active). Further, the AC50 in assay [10] is 9.91 µM (active); in assay [11], 4.59 µM (active); in assay [12], 15.2 µM (active); in assay [13], 12.9 µM (active); in assay [14], 16.3 µM (active); in assay [15] it was 12 µM (active). In addition, the AC50 in assay [16] was 5.41 µM (active); in assay [17], 30.6 µM (active).
Turning to `COCCO`, the compound was classed as inactive in assay [1], in assay [2], in assay [3], in [4], in assay [5] and in assay [6]. In addition, the outcome in assay [7], in assay [8], in [9], in [10], in [11] and in assay [12] was inactive. The outcome in [13], in assay [14], in [15], in [16] and in [17] was inactive.
As for `CCN(CC)C(=O)c1cccc(C)c1`, the call in assay [1], in assay [2], in assay [19], in assay [3], in assay [4] and in assay [5] was inactive. In addition, the result in assay [6], in assay [7], in assay [20], in assay [8], in [9] and in assay [10] was inactive. Besides, the outcome in assay [11], in assay [12], in [13], in [14], in assay [15] and in [16] was inactive. For the same compound, the outcome in [17] and in assay [18] was inactive.
Take `CCCOC(=O)c1ccc(C(=O)OCCC)nc1`: the result in assay [1], in assay [2], in assay [19], in assay [3], in assay [4] and in assay [5] was inactive. The outcome in assay [6], in assay [7], in [8], in assay [10], in assay [11] and in assay [12] was inactive. Moreover, the outcome in assay [13], in assay [14], in assay [15], in [16], in assay [17] and in [18] was inactive.
`CCOC(=O)C(C)Oc1ccc(Oc2nc3ccc(Cl)cc3o2)cc1` (stereo not given): the call in assay [1], in assay [2], in assay [19], in assay [3], in [4] and in assay [6] was inactive. Moreover, the result in assay [8], in assay [9], in assay [10], in [11], in assay [12] and in assay [13] was inactive. Besides, the result in [14], in [15], in [16], in [17] and in [18] was inactive. Further, the half-maximal activity concentration (AC50) in assay [5] and in [7] was 20 µM (active) throughout.
